# Where a chain is given by its changes, count along the chain named.
# Key:
# Assay in all cases: PBM; 200 nM protein, PBS
# Conditions in all cases: dsDNA, one strand shown
# PAX4 [1] = molecular target: T1, PAX4 (Homo sapiens, UniProt O43316 9-242, R200K)
# T1 sequence: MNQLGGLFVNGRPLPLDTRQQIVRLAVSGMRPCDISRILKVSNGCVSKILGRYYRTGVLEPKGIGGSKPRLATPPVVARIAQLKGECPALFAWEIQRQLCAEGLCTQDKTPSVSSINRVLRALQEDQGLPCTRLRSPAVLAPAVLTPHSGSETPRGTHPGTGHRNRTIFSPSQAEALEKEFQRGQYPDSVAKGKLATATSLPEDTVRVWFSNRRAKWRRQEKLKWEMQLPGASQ
# PAX4 [2] = molecular target: T2, PAX4 (Homo sapiens, UniProt O43316 9-242)
# T2 sequence: T1 sequence with K192R
# HOXA2 [3] = molecular target: HOXA2 (Homo sapiens, UniProt O43364 129-215, R185T)
# PAX4 [4] = molecular target: T3, PAX4 (Homo sapiens, UniProt O43316 9-242, R200Q)
# T3 sequence: T1 sequence with K192Q
# HOXA2 [5] = molecular target: HOXA2 (Homo sapiens, UniProt O43364 129-215, R185K)
# PAX4 [6] = molecular target: T4, PAX4 (Homo sapiens, UniProt O43316 9-242, F177V)
# T4 sequence: T1 sequence with F169V, K192R
# PAX4 [7] = molecular target: T5, PAX4 (Homo sapiens, UniProt O43316 9-242, F177Y)
# T5 sequence: T1 sequence with F169Y, K192R
# PAX4 [8] = molecular target: T6, PAX4 (Homo sapiens, UniProt O43316 9-242, R227W)
# T6 sequence: T1 sequence with K192R, R219W
# HOXA2 [9] = molecular target: HOXA2 (Homo sapiens, UniProt O43364 129-215, Y150S)
# HOXA2 [10] = molecular target: HOXA2 (Homo sapiens, UniProt O43364 129-215)
# NKX2-6 = molecular target: T7, NKX2-6 (Homo sapiens, UniProt A6NCS4 118-204, R150C)
# T7 sequence: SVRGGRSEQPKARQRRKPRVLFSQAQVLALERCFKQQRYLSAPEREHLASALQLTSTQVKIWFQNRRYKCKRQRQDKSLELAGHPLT
# MSX2 [11] = molecular target: MSX2 (Homo sapiens, UniProt P35548 130-214, R199I)
# MSX2 [12] = molecular target: MSX2 (Homo sapiens, UniProt P35548 130-214)
# MSX2 [13] = molecular target: MSX2 (Homo sapiens, UniProt P35548 130-214, F161Y)
# PITX2 = PITX2 (Homo sapiens, UniProt Q99697 72-157)
# ALX3 [14] = molecular target: ALX3 (Homo sapiens, UniProt O95076 139-225, N203Q)
# ALX3 [15] = molecular target: ALX3 (Homo sapiens, UniProt O95076 139-225)
# ALX3 [16] = molecular target: ALX3 (Homo sapiens, UniProt O95076 139-225, L168Q)
# ALX3 [17] = molecular target: ALX3 (Homo sapiens, UniProt O95076 139-225, L168V)
# ALX3 [18] = molecular target: ALX3 (Homo sapiens, UniProt O95076 139-225, N203S)
# ALX3 (Homo sapiens, UniProt O95076 139-225, N203S), sequence (O95076 139-225 N203S): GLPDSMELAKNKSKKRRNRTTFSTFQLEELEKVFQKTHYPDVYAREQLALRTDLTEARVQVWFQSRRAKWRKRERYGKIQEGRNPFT
# HOXA2 (Homo sapiens, UniProt O43364 129-215, R185T), sequence (O43364 129-215 R185T): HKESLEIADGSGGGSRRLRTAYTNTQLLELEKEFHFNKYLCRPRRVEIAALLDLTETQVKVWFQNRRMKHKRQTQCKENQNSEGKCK
# HOXA2 (Homo sapiens, UniProt O43364 129-215), sequence (O43364 129-215): as the sequence (O43364 129-215 R185T) above, with T57R counted along it
# HOXA2 (Homo sapiens, UniProt O43364 129-215, R185K), sequence (O43364 129-215 R185K): as the sequence (O43364 129-215 R185T) above, with T57K counted along it
# HOXA2 (Homo sapiens, UniProt O43364 129-215, Y150S), sequence (O43364 129-215 Y150S): as the sequence (O43364 129-215 R185T) above, with Y22S, T57R counted along it
# MSX2 (Homo sapiens, UniProt P35548 130-214), sequence (P35548 130-214): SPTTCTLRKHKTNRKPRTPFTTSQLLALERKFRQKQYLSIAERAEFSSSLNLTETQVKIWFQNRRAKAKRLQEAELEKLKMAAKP
# ALX3 (Homo sapiens, UniProt O95076 139-225, L168Q), sequence (O95076 139-225 L168Q): as the sequence (O95076 139-225 N203S) above, with L30Q, S65N counted along it
# MSX2 (Homo sapiens, UniProt P35548 130-214, F161Y), sequence (P35548 130-214 F161Y): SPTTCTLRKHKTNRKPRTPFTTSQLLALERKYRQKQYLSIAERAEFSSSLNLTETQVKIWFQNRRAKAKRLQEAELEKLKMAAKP
# MSX2 (Homo sapiens, UniProt P35548 130-214, R199I), sequence (P35548 130-214 R199I): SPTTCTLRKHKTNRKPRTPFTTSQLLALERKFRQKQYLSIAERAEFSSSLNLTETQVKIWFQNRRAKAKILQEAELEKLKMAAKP
# ALX3 (Homo sapiens, UniProt O95076 139-225), sequence (O95076 139-225): as the sequence (O95076 139-225 N203S) above, with S65N counted along it
# ALX3 (Homo sapiens, UniProt O95076 139-225, L168V), sequence (O95076 139-225 L168V): as the sequence (O95076 139-225 N203S) above, with L30V, S65N counted along it
# ALX3 (Homo sapiens, UniProt O95076 139-225, N203Q), sequence (O95076 139-225 N203Q): as the sequence (O95076 139-225 N203S) above, with S65Q counted along it
sequence,measurement,setting,value
CGGGGCGC,binding signal,PAX4 [1],"9.09 upbm affinity estimate (log intensity, higher = more binding, comparable within an allelic series)"
same,binding signal,PAX4 [2],"9 upbm affinity estimate (log intensity, higher = more binding, comparable within an allelic series)"
same,binding signal,HOXA2 [3],"7.19 upbm affinity estimate (log intensity, higher = more binding, comparable within an allelic series)"
same,binding signal,PAX4 [4],"8.96 upbm affinity estimate (log intensity, higher = more binding, comparable within an allelic series)"
same,binding signal,HOXA2 [5],"9.85 upbm affinity estimate (log intensity, higher = more binding, comparable within an allelic series)"
same,binding signal,PAX4 [6],"8.91 upbm affinity estimate (log intensity, higher = more binding, comparable within an allelic series)"
same,binding signal,PAX4 [7],"9.04 upbm affinity estimate (log intensity, higher = more binding, comparable within an allelic series)"
same,binding signal,PAX4 [8],"9.06 upbm affinity estimate (log intensity, higher = more binding, comparable within an allelic series)"
same,binding signal,HOXA2 [9],"10.3 upbm affinity estimate (log intensity, higher = more binding, comparable within an allelic series)"
same,binding signal,HOXA2 [10],"7.21 upbm affinity estimate (log intensity, higher = more binding, comparable within an allelic series)"
GCCCGGCA,binding signal,PAX4 [1],"9.23 upbm affinity estimate (log intensity, higher = more binding, comparable within an allelic series)"
same,binding signal,PAX4 [2],"9.34 upbm affinity estimate (log intensity, higher = more binding, comparable within an allelic series)"
same,binding signal,NKX2-6,"9.33 upbm affinity estimate (log intensity, higher = more binding, comparable within an allelic series)"
same,binding signal,PAX4 [4],"9.28 upbm affinity estimate (log intensity, higher = more binding, comparable within an allelic series)"
same,binding signal,PAX4 [6],"9.09 upbm affinity estimate (log intensity, higher = more binding, comparable within an allelic series)"
same,binding signal,PAX4 [7],"9.13 upbm affinity estimate (log intensity, higher = more binding, comparable within an allelic series)"
same,binding signal,PAX4 [8],"9.21 upbm affinity estimate (log intensity, higher = more binding, comparable within an allelic series)"
CCCCTGGC,binding signal,PAX4 [1],"9.25 upbm affinity estimate (log intensity, higher = more binding, comparable within an allelic series)"
same,binding signal,PAX4 [2],"9.29 upbm affinity estimate (log intensity, higher = more binding, comparable within an allelic series)"
same,binding signal,MSX2 [11],"9.36 upbm affinity estimate (log intensity, higher = more binding, comparable within an allelic series)"
same,binding signal,PAX4 [4],"9.32 upbm affinity estimate (log intensity, higher = more binding, comparable within an allelic series)"
same,binding signal,PAX4 [6],"9.09 upbm affinity estimate (log intensity, higher = more binding, comparable within an allelic series)"
same,binding signal,MSX2 [12],"9.68 upbm affinity estimate (log intensity, higher = more binding, comparable within an allelic series)"
same,binding signal,PAX4 [7],"9.12 upbm affinity estimate (log intensity, higher = more binding, comparable within an allelic series)"
same,binding signal,MSX2 [13],"9.68 upbm affinity estimate (log intensity, higher = more binding, comparable within an allelic series)"
same,binding signal,PAX4 [8],"9.26 upbm affinity estimate (log intensity, higher = more binding, comparable within an allelic series)"
CGGAGGGC,binding signal,PAX4 [1],"9.09 upbm affinity estimate (log intensity, higher = more binding, comparable within an allelic series)"
same,binding signal,PAX4 [2],"9.28 upbm affinity estimate (log intensity, higher = more binding, comparable within an allelic series)"
same,binding signal,HOXA2 [3],"7.21 upbm affinity estimate (log intensity, higher = more binding, comparable within an allelic series)"
same,binding signal,PAX4 [4],"9.19 upbm affinity estimate (log intensity, higher = more binding, comparable within an allelic series)"
same,binding signal,PITX2,"7.96 upbm affinity estimate (log intensity, higher = more binding, comparable within an allelic series)"
same,binding signal,HOXA2 [5],"10.3 upbm affinity estimate (log intensity, higher = more binding, comparable within an allelic series)"
same,binding signal,PAX4 [6],"9.08 upbm affinity estimate (log intensity, higher = more binding, comparable within an allelic series)"
same,binding signal,PAX4 [7],"9 upbm affinity estimate (log intensity, higher = more binding, comparable within an allelic series)"
same,binding signal,PAX4 [8],"9.1 upbm affinity estimate (log intensity, higher = more binding, comparable within an allelic series)"
same,binding signal,HOXA2 [9],"10.3 upbm affinity estimate (log intensity, higher = more binding, comparable within an allelic series)"
same,binding signal,HOXA2 [10],"7.24 upbm affinity estimate (log intensity, higher = more binding, comparable within an allelic series)"
GGGGGGGA,binding signal,PAX4 [1],"9.06 upbm affinity estimate (log intensity, higher = more binding, comparable within an allelic series)"
same,binding signal,PAX4 [2],"9.13 upbm affinity estimate (log intensity, higher = more binding, comparable within an allelic series)"
same,binding signal,HOXA2 [3],"6.89 upbm affinity estimate (log intensity, higher = more binding, comparable within an allelic series)"
same,binding signal,ALX3 [14],"7.53 upbm affinity estimate (log intensity, higher = more binding, comparable within an allelic series)"
same,binding signal,PAX4 [4],"9.12 upbm affinity estimate (log intensity, higher = more binding, comparable within an allelic series)"
same,binding signal,HOXA2 [5],"9.81 upbm affinity estimate (log intensity, higher = more binding, comparable within an allelic series)"
same,binding signal,PAX4 [6],"9.01 upbm affinity estimate (log intensity, higher = more binding, comparable within an allelic series)"
same,binding signal,ALX3 [15],"7.53 upbm affinity estimate (log intensity, higher = more binding, comparable within an allelic series)"
same,binding signal,PAX4 [7],"9.15 upbm affinity estimate (log intensity, higher = more binding, comparable within an allelic series)"
same,binding signal,ALX3 [16],"7.42 upbm affinity estimate (log intensity, higher = more binding, comparable within an allelic series)"
same,binding signal,ALX3 [17],"7.45 upbm affinity estimate (log intensity, higher = more binding, comparable within an allelic series)"
same,binding signal,PAX4 [8],"9.15 upbm affinity estimate (log intensity, higher = more binding, comparable within an allelic series)"
same,binding signal,HOXA2 [9],"10.2 upbm affinity estimate (log intensity, higher = more binding, comparable within an allelic series)"
same,binding signal,ALX3 [18],"7.55 upbm affinity estimate (log intensity, higher = more binding, comparable within an allelic series)"
same,binding signal,HOXA2 [10],"7.05 upbm affinity estimate (log intensity, higher = more binding, comparable within an allelic series)"
GTACGTAA,binding signal,PAX4 [1],"10.4 upbm affinity estimate (log intensity, higher = more binding, comparable within an allelic series)"
same,binding signal,PAX4 [2],"10.6 upbm affinity estimate (log intensity, higher = more binding, comparable within an allelic series)"
same,binding signal,PAX4 [4],"10.6 upbm affinity estimate (log intensity, higher = more binding, comparable within an allelic series)"
TGAATTAA,binding signal,PAX4 [1],"11.8 upbm affinity estimate (log intensity, higher = more binding, comparable within an allelic series)"
same,binding signal,PAX4 [2],"12.3 upbm affinity estimate (log intensity, higher = more binding, comparable within an allelic series)"
same,binding signal,HOXA2 [3],"11.1 upbm affinity estimate (log intensity, higher = more binding, comparable within an allelic series)"
same,binding signal,PAX4 [4],"11.9 upbm affinity estimate (log intensity, higher = more binding, comparable within an allelic series)"
same,binding signal,PITX2,"11.2 upbm affinity estimate (log intensity, higher = more binding, comparable within an allelic series)"
same,binding signal,HOXA2 [5],"12.5 upbm affinity estimate (log intensity, higher = more binding, comparable within an allelic series)"
same,binding signal,PAX4 [6],"10.6 upbm affinity estimate (log intensity, higher = more binding, comparable within an allelic series)"
same,binding signal,PAX4 [7],"11.1 upbm affinity estimate (log intensity, higher = more binding, comparable within an allelic series)"
same,binding signal,HOXA2 [9],"10.8 upbm affinity estimate (log intensity, higher = more binding, comparable within an allelic series)"
same,binding signal,HOXA2 [10],"11.1 upbm affinity estimate (log intensity, higher = more binding, comparable within an allelic series)"
